# Values joined by “and” are separate entries in the source; they are usually repeats but may differ in a detail not shown here. Identical values can stand only once. Inconclusive results are not listed. Entries that show only a call come without a potency. Active and inactive are the calls of the source. Unless noted, the call rests on the fitted dose curve.
# Tests used:
# [1] = VSVG counterscreen qHTS to identify inhibitors of SARS-CoV-2 cell entry (AID 1645847); further: potency means the concentration at half of the fitted maximal effect; nearly all actives have a fitted effect of over 65% in size
# Summary of the method: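 HEK293-ACE2 cells (Expi293F, human ACE2) pretreated 1 h with compound, then infected with MLV-based VSV-G pseudotyped particles for 48 h at 37 C; luciferase luminescence normalized to VSV-G PP and bald PP wells.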
# [2] = molecular target: Ferritin light chain (Equus caballus) (UniProt P02791); test: qHTS Validation Assay for Identification of Novel General Anesthetics (AID 2323; active means well fitted curve in the direction sought with a large enough effect; an effect the other way counts as inactive or inconclusive)
# Ferritin light chain (Equus caballus), sequence (P02791 2-175 limits assumed): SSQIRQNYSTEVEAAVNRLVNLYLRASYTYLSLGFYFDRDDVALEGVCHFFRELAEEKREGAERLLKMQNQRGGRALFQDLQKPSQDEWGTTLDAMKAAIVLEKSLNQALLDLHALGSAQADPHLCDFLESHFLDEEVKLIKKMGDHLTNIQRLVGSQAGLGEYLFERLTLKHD
# Summary of the method: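 Horse-spleen apoferritin (10 uM) in PBS with 50% saturated 1-aminoanthracene; compounds pin-transferred, 10 min at room temperature. Fluorescence read at 380/535 nm, normalized to free 1-AMA and 1-AMA/apoferritin values; four-parameter Hill fit.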
# [3] = molecular target: Ubiquitin carboxyl-terminal hydrolase 1 (Homo sapiens) (UniProt O94782); test: Inhibitors of USP1/UAF1: Pilot qHTS (AID 504865; active means well fitted curve in the direction sought with a large enough effect; an effect the other way counts as inactive or inconclusive; further: nearly all actives have a fitted effect of over 35% in size; further: potency means the concentration at half of the fitted maximal effect)
# Ubiquitin carboxyl-terminal hydrolase 1 (Homo sapiens), sequence (O94782 whole entry, looked up): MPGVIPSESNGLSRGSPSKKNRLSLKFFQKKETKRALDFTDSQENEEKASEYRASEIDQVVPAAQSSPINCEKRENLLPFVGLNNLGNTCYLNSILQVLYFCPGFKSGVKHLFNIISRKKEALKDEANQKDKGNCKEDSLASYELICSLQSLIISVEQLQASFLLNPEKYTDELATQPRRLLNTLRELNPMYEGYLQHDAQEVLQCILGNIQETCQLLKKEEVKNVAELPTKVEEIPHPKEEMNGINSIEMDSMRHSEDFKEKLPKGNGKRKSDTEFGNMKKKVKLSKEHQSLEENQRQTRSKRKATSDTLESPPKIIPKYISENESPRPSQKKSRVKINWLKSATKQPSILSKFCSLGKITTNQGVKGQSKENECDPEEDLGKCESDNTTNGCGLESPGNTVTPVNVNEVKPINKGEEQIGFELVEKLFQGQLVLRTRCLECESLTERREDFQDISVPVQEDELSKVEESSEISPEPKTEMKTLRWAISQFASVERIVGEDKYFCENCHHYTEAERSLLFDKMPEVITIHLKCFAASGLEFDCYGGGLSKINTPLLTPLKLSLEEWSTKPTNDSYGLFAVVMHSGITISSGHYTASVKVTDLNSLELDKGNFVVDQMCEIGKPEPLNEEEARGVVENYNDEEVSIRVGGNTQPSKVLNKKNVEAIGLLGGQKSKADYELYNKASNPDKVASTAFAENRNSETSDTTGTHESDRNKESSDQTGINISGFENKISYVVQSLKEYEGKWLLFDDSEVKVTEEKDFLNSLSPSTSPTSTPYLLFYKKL
# Summary of the method: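 USP1/UAF1 complex at 1 nM preincubated 15 min at room temperature with compound, then Ub-Rho substrate added at 150 nM final. Fluorescence (480/540 nm) read kinetically in 50 mM HEPES pH 7.8, 0.5 mM EDTA, 1 mM TCEP, 0.1 mg/ml BSA, 0.01% Tween-20.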
# [4] = molecular target: Arylsulfatase A (Homo sapiens) (UniProt P15289); test: qHTS screen for enhancers of Arylsulfatase A (ASA1): LOPAC Validation Assay (AID 720538; active means well fitted curve in the direction sought with a large enough effect; an effect the other way counts as inactive or inconclusive)
# Arylsulfatase A (Homo sapiens), sequence (P15289 whole entry, looked up): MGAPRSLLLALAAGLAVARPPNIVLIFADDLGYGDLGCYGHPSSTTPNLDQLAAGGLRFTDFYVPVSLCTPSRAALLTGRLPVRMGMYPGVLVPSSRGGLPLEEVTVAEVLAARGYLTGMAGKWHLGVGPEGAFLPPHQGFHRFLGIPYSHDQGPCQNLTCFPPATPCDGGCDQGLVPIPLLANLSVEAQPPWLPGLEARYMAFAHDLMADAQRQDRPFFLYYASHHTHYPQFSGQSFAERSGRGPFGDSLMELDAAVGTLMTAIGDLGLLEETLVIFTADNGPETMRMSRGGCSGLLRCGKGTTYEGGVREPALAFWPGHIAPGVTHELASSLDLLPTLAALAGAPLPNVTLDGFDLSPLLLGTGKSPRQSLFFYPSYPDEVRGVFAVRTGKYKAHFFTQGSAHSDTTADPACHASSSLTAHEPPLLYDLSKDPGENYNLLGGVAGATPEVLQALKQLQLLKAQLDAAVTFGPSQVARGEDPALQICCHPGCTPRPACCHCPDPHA
# Summary of the method: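 SV40-transformed fibroblasts from an MLD patient (ASA-I179S) were treated with compound for 48 h at 37 C. They were then lysed with 0.5 mM pNCS substrate (final) for 14 h at room temperature and stopped with NaOH; signal read by fluorescence (Ex 525/Em 598 nm), with increase denoting enhanced activity.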
# [5] = molecular target: Cytochrome P450 2C9 (Homo sapiens) (UniProt P11712); test: qHTS Assay for Inhibitors and Substrates of Cytochrome P450 2C9 (AID 883; active means well fitted curve in the direction sought with a large enough effect; an effect the other way counts as inactive or inconclusive; further: nearly all actives have a fitted effect of over 60% in size; further: potency means the concentration at half of the fitted maximal effect)
# Cytochrome P450 2C9 (Homo sapiens), sequence (P11712 whole entry, looked up): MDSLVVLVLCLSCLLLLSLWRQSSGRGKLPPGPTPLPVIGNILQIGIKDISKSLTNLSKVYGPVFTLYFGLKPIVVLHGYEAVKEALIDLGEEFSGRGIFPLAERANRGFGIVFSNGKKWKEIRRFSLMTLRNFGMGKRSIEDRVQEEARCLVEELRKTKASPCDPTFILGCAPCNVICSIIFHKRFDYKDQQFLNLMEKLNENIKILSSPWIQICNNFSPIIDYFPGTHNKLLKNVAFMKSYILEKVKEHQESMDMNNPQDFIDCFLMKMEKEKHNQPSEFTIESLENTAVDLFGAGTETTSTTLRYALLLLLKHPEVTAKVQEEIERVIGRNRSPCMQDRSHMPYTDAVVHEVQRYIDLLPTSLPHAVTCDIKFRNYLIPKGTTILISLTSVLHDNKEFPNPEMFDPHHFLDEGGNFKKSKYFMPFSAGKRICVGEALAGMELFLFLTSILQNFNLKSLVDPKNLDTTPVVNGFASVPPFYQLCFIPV
# Summary of the method: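 Human CYP2C9 (10nM) hydroxylated Luciferin-H (100uM, at its KM) to luciferin in 25mM KPO4. Compound was preincubated 10 min at 37C, then NADPH regeneration started a 60 min reaction at 37C. Luminescence was read after detection reagent, normalized to 57uM sulphaphenazole.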
# [6] = qHTS profiling of the MIPE4 collection as inhibitors of Plasmodium falciparum (DD2) proliferation (Rep 2) (AID 743346; call rule not given here); conditions: P. falciparum Dd2 in erythrocytes, SYBR Green DNA, 72 h; at 28.5 µM (top of the series) unless noted
# Summary of the method: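 Erythrocytes infected with P. falciparum (0.3% parasitemia, 2.5% hematocrit) incubated with compounds 72 h at 37 C, 5% CO2. Lysis with saponin/Triton buffer containing SYBR Green I, overnight at room temperature in the dark; DNA fluorescence (485/535 nm) normalised to 0.29 uM artemisinin and DMSO.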
# [7] = molecular target: Estrogen receptor (Homo sapiens) (UniProt P03372); test: qHTS assay for small molecule agonists of estrogen receptor alpha signaling (AID 588514); further: nearly all actives have a fitted effect of over 70% in size; further: potency means the concentration at half of the fitted maximal effect
# Estrogen receptor (Homo sapiens), sequence (P03372 whole entry, looked up): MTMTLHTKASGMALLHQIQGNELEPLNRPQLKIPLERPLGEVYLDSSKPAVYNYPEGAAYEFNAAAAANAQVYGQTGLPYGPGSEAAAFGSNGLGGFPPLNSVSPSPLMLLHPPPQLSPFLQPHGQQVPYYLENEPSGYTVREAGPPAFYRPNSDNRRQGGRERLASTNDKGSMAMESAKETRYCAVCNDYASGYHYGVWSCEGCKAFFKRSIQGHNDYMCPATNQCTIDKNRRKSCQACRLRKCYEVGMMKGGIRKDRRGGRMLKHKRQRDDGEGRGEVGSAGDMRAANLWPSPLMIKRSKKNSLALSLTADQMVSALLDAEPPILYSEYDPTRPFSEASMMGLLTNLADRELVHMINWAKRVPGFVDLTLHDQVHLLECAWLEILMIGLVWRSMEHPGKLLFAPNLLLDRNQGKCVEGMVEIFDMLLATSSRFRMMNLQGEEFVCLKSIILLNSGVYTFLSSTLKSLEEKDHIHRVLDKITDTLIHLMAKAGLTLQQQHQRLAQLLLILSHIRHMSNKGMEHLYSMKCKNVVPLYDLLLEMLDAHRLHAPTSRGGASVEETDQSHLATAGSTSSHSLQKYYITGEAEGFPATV
# Summary of the method: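 ER-alpha-UAS-bla GripTite HEK293 cells, 5000/well in 2% charcoal/dextran-stripped FBS medium, treated with compound titrations 18 h at 37 C. CCF4 beta-lactamase read by fluorescence after 2 h RT; normalised to 20 nM 17-beta-estradiol (100%) and DMSO (0%), Hill fit for EC50 and efficacy.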
# [8] = molecular target: Peroxisome proliferator-activated receptor delta (Homo sapiens) (UniProt Q03181); test: qHTS assay for small molecule antagonists of peroxisome proliferator-activated receptor delta signaling (AID 588535; active means well fitted inhibition curve with a large enough effect in the signal ratio, with a control signal flat, not every such curve was filed as active; the % refers to the signal ratio)
# Peroxisome proliferator-activated receptor delta (Homo sapiens), sequence (Q03181 whole entry, looked up): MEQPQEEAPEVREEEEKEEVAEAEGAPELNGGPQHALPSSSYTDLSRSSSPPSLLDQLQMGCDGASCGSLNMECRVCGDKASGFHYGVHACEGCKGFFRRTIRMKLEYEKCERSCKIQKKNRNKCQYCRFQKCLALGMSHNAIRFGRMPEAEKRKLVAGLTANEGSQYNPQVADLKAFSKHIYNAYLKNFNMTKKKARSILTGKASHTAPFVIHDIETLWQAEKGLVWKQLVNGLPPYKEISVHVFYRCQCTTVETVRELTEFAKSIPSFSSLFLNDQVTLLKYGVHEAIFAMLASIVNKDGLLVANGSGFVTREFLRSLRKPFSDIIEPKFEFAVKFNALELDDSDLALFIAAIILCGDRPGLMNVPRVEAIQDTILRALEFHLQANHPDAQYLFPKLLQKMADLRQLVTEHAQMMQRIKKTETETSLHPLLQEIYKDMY
# Summary of the method: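 Reporter: UAS-bla under PPAR-delta response element, HEK293T host. Medium: 2% charcoal/dextran FBS. Dosing: titration, 18 hrs, 37 C. Detection: CCF4, 2 hrs RT, 405 ex/460 and 530 em.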
# [9] = molecular target: Vitamin D3 receptor (Homo sapiens) (UniProt P11473); test: qHTS assay for small molecule antagonists of vitamin D receptor signaling (AID 588541);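 further: receptor activated by calcitriol during compound treatment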
# Vitamin D3 receptor (Homo sapiens), sequence (P11473 whole entry, looked up): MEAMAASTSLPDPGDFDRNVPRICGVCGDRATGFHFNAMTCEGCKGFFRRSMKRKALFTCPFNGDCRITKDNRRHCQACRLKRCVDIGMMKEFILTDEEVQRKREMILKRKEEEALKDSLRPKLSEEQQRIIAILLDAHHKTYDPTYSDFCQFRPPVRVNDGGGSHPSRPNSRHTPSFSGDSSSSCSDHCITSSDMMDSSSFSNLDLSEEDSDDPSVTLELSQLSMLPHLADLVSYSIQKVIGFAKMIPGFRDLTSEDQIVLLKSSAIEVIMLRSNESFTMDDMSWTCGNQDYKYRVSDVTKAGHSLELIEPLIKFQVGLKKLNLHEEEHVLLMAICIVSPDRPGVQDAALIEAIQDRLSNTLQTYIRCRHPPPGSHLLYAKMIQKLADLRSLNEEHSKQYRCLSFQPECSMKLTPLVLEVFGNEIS
# Summary of the method: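 VDR-UAS-bla HEK293T cells (2000/well, 2% charcoal-stripped FBS) were treated with titrated compounds plus 1-alpha,25-dihydroxyvitamin D3 (50 nM or 3 nM final) for 16 h at 37 C. CCF4 beta-lactamase fluorescence was read; Hill fits gave IC50.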
# [10] = molecular target: Vitamin D3 receptor (Homo sapiens) (UniProt P11473); test: qHTS assay for small molecule agonists of vitamin D receptor signaling (AID 588543)
# Summary of the method: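 VDR-UAS-bla HEK293T cells, 2000/well, 2% charcoal-stripped FBS; compound titration 16 h at 37 C; CCF4 beta-lactamase ratio read. Normalized to 50 nM 1-alpha,25-dihydroxyvitamin D3 (100%) and DMSO; Hill fit gives EC50, efficacy.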
# [11] = qHTS assay for small molecule agonists of retinoid X receptor alpha signaling (AID 588544); conditions: HEK293T RXRa-UAS-bla, beta-lactamase reporter, 18 h; 530 nm emission
# [12] = molecular target: Retinoic acid receptor RXR-alpha (Homo sapiens) (UniProt P19793); test: as above
# Retinoic acid receptor RXR-alpha (Homo sapiens), sequence (P19793 whole entry, looked up): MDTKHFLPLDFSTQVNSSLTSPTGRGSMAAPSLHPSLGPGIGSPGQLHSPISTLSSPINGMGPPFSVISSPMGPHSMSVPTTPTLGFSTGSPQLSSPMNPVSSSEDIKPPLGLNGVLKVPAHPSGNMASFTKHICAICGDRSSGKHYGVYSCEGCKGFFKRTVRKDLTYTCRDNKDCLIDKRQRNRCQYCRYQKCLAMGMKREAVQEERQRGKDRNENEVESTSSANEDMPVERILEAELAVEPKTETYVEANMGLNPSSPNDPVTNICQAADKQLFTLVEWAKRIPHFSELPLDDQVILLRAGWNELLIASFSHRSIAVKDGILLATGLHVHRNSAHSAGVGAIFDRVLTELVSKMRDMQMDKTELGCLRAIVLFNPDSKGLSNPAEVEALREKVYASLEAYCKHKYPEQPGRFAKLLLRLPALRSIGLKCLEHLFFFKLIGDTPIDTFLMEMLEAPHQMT
# [13] = molecular target: Nuclear receptor subfamily 1 group I member 2 (Rattus norvegicus) (UniProt Q9R1A7); test: qHTS assay for small molecule activators of the rat pregnane X receptor (rPXR) signaling pathway (AID 651751; call rule not given here); conditions: rPXR reporter cells, luciferase (One-Glo), 24 h
# Nuclear receptor subfamily 1 group I member 2 (Rattus norvegicus), sequence (Q9R1A7 whole entry, looked up): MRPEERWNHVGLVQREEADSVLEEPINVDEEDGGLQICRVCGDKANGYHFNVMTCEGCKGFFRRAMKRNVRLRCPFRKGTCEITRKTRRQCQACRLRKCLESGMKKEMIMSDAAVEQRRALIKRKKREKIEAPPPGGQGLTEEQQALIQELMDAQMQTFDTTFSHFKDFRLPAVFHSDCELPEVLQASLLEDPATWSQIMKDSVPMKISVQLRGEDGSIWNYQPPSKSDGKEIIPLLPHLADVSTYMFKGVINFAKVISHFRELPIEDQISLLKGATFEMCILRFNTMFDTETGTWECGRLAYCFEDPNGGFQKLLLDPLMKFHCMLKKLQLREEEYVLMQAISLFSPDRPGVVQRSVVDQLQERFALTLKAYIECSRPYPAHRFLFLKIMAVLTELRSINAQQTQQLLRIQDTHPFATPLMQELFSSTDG
# [14] = qHTS assay for small molecule activators of the human pregnane X receptor (PXR) signaling pathway (AID 720659; call rule not given here)
# [15] = molecular target: Chromobox protein homolog 1 (Homo sapiens) (UniProt P83916); test: qHTS Validation Assay for Inhibitors of HP1-beta Chromodomain Interactions with Methylated Histone Tails (AID 488953; active means well fitted curve in the direction sought with a large enough effect; an effect the other way counts as inactive or inconclusive; further: potency means the concentration at half of the fitted maximal effect; nearly all actives have a fitted effect of over 50% in size)
# Summary of the method: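 HP1-beta (50 nM) preformed 30 min with biotinylated H3(1-18)K9me3 peptide (50 nM) in PBS pH 7.4, 0.01% Tween-20. Compounds added for 30 min at room temperature. Complex disruption read by AlphaScreen with streptavidin donor/nickel chelate acceptor beads (10 ug/mL each).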
# [16] = molecular target: Estrogen receptor (Homo sapiens) (UniProt P03372); test: qHTS assay for small molecule antagonists of estrogen receptor alpha signaling (AID 588513; active means well fitted curve in the direction sought with a large enough effect in the signal ratio, with a control signal flat, not every such curve was filed as active; the % refers to the signal ratio)
# Summary of the method: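 ER-alpha-UAS-bla GripTite HEK 293 cells in 2% charcoal/dextran-treated FBS medium; compounds titrated (1:2, duplicate), then stimulated with 0.5 nM 17-beta-estradiol for 18 h at 37C. CCF4 beta-lactamase fluorescence; Hill-fit IC50 and efficacy.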
# [17] = molecular target: Bile acid receptor (Homo sapiens) (UniProt Q96RI1); test: qHTS assay for small molecule antagonists of farnesoid X receptor signaling (AID 588526)
# Bile acid receptor (Homo sapiens), sequence (Q96RI1 whole entry, looked up): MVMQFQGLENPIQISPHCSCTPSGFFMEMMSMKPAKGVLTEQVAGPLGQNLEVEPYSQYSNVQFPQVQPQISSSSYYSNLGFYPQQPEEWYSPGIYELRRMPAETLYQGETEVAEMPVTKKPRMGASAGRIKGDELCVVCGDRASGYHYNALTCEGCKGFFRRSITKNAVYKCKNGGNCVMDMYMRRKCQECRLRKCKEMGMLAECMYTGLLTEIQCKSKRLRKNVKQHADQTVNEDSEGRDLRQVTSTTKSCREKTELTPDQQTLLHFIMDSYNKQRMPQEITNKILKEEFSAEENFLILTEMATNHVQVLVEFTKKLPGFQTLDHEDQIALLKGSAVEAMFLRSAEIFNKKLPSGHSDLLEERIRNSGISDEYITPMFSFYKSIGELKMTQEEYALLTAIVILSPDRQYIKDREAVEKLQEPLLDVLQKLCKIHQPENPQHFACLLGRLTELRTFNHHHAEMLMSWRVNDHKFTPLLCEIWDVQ
# Summary of the method: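 Concentration-response titrations were fitted to the Hill equation for half-maximal inhibition and maximal response, with data normalised to 50 uM chenodeoxycholic acid and DMSO control wells. Cells: FXR-UAS-bla HEK293T, dialyzed FBS.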
# [18] = molecular target: Glucocorticoid receptor (Homo sapiens) (UniProt P04150); test: qHTS assay for small molecule agonists of glucocorticoid receptor signaling (AID 588532; active means well fitted curve in the direction sought with a large enough effect in the signal ratio, with a control signal flat; the % refers to the signal ratio); conditions: HeLa MMTV-bla, beta-lactamase ratio, agonist, 18 h; stronger effect = higher value; percent of dexamethasone control, DMSO zero
# Summary of the method: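 MMTV-bla HeLa, beta-lactamase reporter; medium with 1% charcoal/dextran-stripped FBS; cpds up to 92 uM, 18 h, 37 C; CCF4 readout 460/530 nm; Hill fit → EC50, efficacy vs 0.1 uM dexamethasone = 100%.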
# [19] = qHTS for differential inhibitors of proliferation of Plasmodium falciparum line GB4 (AID 1816; active means well fitted curve in the direction sought with a large enough effect; an effect the other way counts as inactive or inconclusive;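 further: potency means the concentration at half of the fitted maximal effect; parasite growth measured after 72 h incubation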); conditions: Potency: Plasmodium falciparum GB4 proliferation inhibition
# [20] = Nrf2 qHTS screen for inhibitors: Validation (AID 493153; active means well fitted inhibition curve with a large enough effect in the main read-out, with a control signal flat, not every such curve was filed as active); conditions: Potency: luciferase luminescence; viability change: measured here: cytotoxicity max response
# Summary of the method: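 A549 cells carrying ARE-firefly luciferase reporter, 5000 cells/well in 5% FBS OPTI-MEM, treated with compound over a concentration series for 18-24 h at 37 C. Luciferase luminescence gave Nrf2 activity; CellTiter-Fluor fluorescence gave viability.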
smiles,measurement,setting,value
CN1C(=O)C[C@H](C(=O)N[C@@H](Cc2cnc[nH]2)C(=O)N2CCC[C@@H]2C(N)=O)NC1=O,Potency,[1],0.961 µM (active)
Nc1nc(N)c2nc(CNc3ccc(C(=O)NC(CCC(=O)O)C(=O)O)cc3)cnc2n1 (centres undefined),outcome,[2],inactive
same,Potency,[3],inactive
same,Potency,[4],inactive
CC(C)c1cnn2c(NCc3ccccc3)cc(N[C@@H](CO)[C@H](O)CO)nc12,Potency,[1],0.482 µM (active)
O=C1Nc2ccc(I)cc2/C1=C/c1cc(Br)c(O)c(Br)c1,Potency,[5],0.0794 µM (active)
CCCNC(=O)Nc1ccc(Oc2ncnc3cc(OC)c(OC)cc23)cc1Cl,"parasite growth, % of control (lower = inhibition)",[6],30.3%
O=C1c2cccc(O)c2C(=O)c2c(O)cc(CO)cc21,Potency,[7],20 µM (active)
COc1ccc(CCC(=O)Nc2nc3ccc(Cl)cc3s2)cc1OC,"parasite growth, % of control (lower = inhibition)",[6],46.1%
C[C@@H](c1ncncc1F)[C@](O)(Cn1cncn1)c1ccc(F)cc1F,"parasite growth, % of control (lower = inhibition)",[6],115%
CC(=O)/C=C/c1ccccc1,outcome,[8],inactive
same,outcome,[9],inactive
same,Potency,[10],inactive
same,max response,[11],-2.3%
same,outcome,[12],inactive
same,max response,[13],-0.846% (inactive)
same,outcome,[14],inactive
c1ccc2c(c1)-c1cccc3cccc-2c13,outcome,[8],inactive
same,outcome,[9],inactive
same,Potency,[10],inactive
Oc1ccccc1Cl,outcome,[9],inactive
same,Potency,[10],inactive
same,max response,[11],8.5%
same,outcome,[12],inactive
same,max response,[13],0.452% (inactive)
same,outcome,[14],inactive
NO,Potency,[15],0.006 µM (active)
same,Potency,[4],inactive
COC1=CC(=O)OC(CCc2ccc3c(c2)OCO3)C1 (centres undefined),Potency,[16],inactive
same,Potency,[17],inactive
same,activation,[18],3.34% (inactive)
COc1cc([C@@H]2c3cc4c(cc3[C@H](O)C3COC(=O)[C@@H]32)OCO4)cc(OC)c1OC (some centres undefined),Potency,[19],12.6 µM (active)
same,Potency,[3],inactive
CC(C)[C@H](CO)Nc1nc(Nc2cccc(Cl)c2)c2ncn(C(C)C)c2n1,Potency,[5],7.94 µM (active)
CC(C)COC(=O)c1ccccc1C(=O)OCC(C)C,Potency,[16],inactive
same,Potency,[7],inactive
same,Potency,[17],inactive
same,activation,[18],-1.08% (inactive)
same,max response,[11],-12.5%
same,outcome,[12],inactive
same,max response,[13],-3.74% (inactive)
same,outcome,[14],inactive
Cc1ccccc1C(=O)c1ccc(Nc2ccc(Br)cc2N)cc1Cl,Potency,[1],24.1 µM (active)
CN1[C@@H](CC(=O)c2ccccc2)CCC[C@H]1C[C@H](O)c1ccccc1,Potency,[19],10 µM (active)
same,Potency,[4],inactive
N#C/C(=C\c1ccc(O)c(O)c1)C(=O)NCCCNC(=O)/C(C#N)=C/c1ccc(O)c(O)c1,Potency,[19],2.24 µM (active)
same,Potency,[15],3.77 µM (active)
c1ccc(Nc2ccc3ccccc3c2)cc1,Potency,[16],inactive
same,Potency,[17],inactive
same,activation,[18],-2.76% (inactive) and -2.2% (inactive)
same,outcome,[8],inactive
CCOC(=O)c1ccccc1N,Potency,[16],inactive
same,Potency,[7],inactive
same,Potency,[17],inactive
same,activation,[18],0.622% (inactive)
same,outcome,[9],inactive
same,Potency,[10],inactive
same,max response,[11],-10.9%
same,outcome,[12],inactive
same,max response,[13],-1.87% (inactive)
same,outcome,[14],inactive
CCCCCCCCCC[Si](C)(C)CCC(=O)NC(Cc1ccc(C)cc1)c1ccccc1 (centres undefined),Potency,[19],2.24 µM (active)
same,outcome,[2],inactive
O=c1oc(Cl)c(Cl)c2ccccc12,Potency,[15],39.8 µM (active)
same,Potency,[3],12.6 µM (active)
Nc1nc2ccc(Cl)cc2c2nc(-c3ccco3)nn12,Potency,[5],inactive
same,outcome,[2],inactive
same,Potency,[20],inactive
same,viability change,[20],11.1%
same,Potency,[4],inactive
Nc1nc2[nH]c(=O)cnc2c(=O)[nH]1,outcome,[2],inactive
same,Potency,[15],0.0095 µM (active)
same,Potency,[20],inactive
same,viability change,[20],-3.53%

# Reference: PubChem BioAssay (NCATS)
